Source: PubChem BioAssay (several laboratories)
HSF1 inhib – HSF1 inhibition. NIH3T3-HGL HSE-luciferase, MG132-induced, luminescence 8 h; active compounds read low. activity change, negative = inhibition, % at 7.5 µM (by protocol). hit rate 0.77% among 300,000. AID 2098;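 active means more than half of replicate wells show activity change below -50%, luminescence cut by over half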;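 further: luciferase reports HSF-1 transcriptional activity via heat shock element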
S1P4 ag – agonists of human S1P4 receptor | O95977 | S1P4-expressing cell line, agonist reporter assay | activation, % at 4.98 µM | hit rate 0.35% among 220,000 | AID 1509; in the data active means activation above about 11%
HSF-1 act – increases HSF-1 driven luciferase reporter signal | NIH3T3-HGL HSF-1 luciferase reporter, MG132, 8 h; 100% = twice DMSO control signal | activation, % at 9 µM | hit rate 1.7% among 300,000;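 active means mean replicate activation of at least 50% with a set share of replicates each reaching 50%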
Hsp70 act – switches on Hsp70 transcription | HeLa Hsp70 promoter luciferase reporter, luminescence; scaled: vehicle 0, proteasome-inhibitor control 100% | activation, % at 10 µM | hit rate 0.04% among 200,000;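 active means activation above the mean across all tested compounds plus 3 SD, cutoff set per campaign, cut at about 5.5% in these data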
S1P3 antagonist – blocks the human S1P3 receptor; Q99500; CHO S1P3 NFAT-BLA reporter, FRET fluorescence, antagonist mode; inhibition, % at 4.98 µM; hit rate 0.27% among 170,000;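 active means inhibition above the plate cutoff, the mean inhibition of test wells on that plate plus 3 SD, cut at about 28% in these data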;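 further: cells challenged with S1P at its EC80 of 0.8 µM; blue over green emission ratio from cleaved BLA substrate after 4 h stimulation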
Target sequence (Q99500 whole entry, looked up): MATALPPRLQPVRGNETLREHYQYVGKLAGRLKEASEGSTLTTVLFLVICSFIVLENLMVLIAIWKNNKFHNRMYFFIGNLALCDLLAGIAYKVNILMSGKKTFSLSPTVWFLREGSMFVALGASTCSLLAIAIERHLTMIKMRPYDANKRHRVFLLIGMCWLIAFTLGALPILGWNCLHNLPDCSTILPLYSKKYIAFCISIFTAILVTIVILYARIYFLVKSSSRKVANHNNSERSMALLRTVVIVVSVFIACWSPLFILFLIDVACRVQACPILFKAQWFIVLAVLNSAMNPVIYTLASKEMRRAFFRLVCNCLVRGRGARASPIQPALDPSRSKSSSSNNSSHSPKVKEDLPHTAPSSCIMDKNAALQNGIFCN
S1P4 antagonist – antagonists of human S1P4 receptor. O95977. S1P4-expressing cells, antagonist mode, reporter read-out. inhibition, % at 4.98 µM. hit rate 0.26% among 220,000; in the data active means inhibition above about 29%
A number is an active result; 0 = inactive; - = no result given. Most compounds without a hit are left out; they make up all but 2.9% or so of the library.

SMILES | HSF1 inhib | S1P4 ag | HSF-1 act | Hsp70 act | S1P3 antagonist | S1P4 antagonist
COc1ccc(OCc2cc(C(=O)N3CCC(c4ccccc4)CC3)no2)c(Cl)c1 | 0 | - | 0 | - | - | -
Cn1cc(C(=O)N/N=C/c2ccc(Br)c([N+](=O)[O-])c2)c2ccccc21 | 0 | 0 | 55 | - | 0 | 0
O=C1CC(c2cccc([N+](=O)[O-])c2)c2c(ccc3ccccc23)N1 (stereo unspecified) | 0 | 0 | 53 | 0 | - | 0
Cc1cc(C)c(S(=O)(=O)c2ccccc2)c(N2CCOCC2)n1 | 0 | 0 | 0 | 0 | 0 | 0
COc1ccc(C2C(CC(=O)O)=C(Nc3ccccc3)C(=O)N2c2ccccc2)cc1 (stereo unspecified) | 0 | 0 | 64 | 0 | 0 | 0
Cc1c(Cl)c(C(=O)NNC(=S)Nc2ccccc2)nn1C | 0 | 0 | 0 | 0 | - | 0
CC(C)(C)CC(=O)NCCc1csc(-c2ccccc2)n1 | 0 | 0 | 63 | - | 0 | 0
CN(Cc1ccccc1)c1nc2c(c(=O)[nH]c(=O)n2C)n1Cc1ccccc1Cl | 0 | 0 | 78 | 0 | 0 | 0
COc1ccc(CCNC(=O)c2ccc3c(c2)OCCO3)cc1 | 0 | 0 | 0 | 0 | 0 | 0
Cc1ccc(/C=N/NC(=O)c2cccc(S(=O)(=O)Nc3ccccc3Cl)c2)o1 | 0 | 0 | 66 | 0 | 0 | 0
C=CCNC(=O)C1CCC(=O)N1S(=O)(=O)c1ccc(C)cc1 (stereo unspecified) | 0 | - | 0 | - | - | -
Clc1ccc(OCCSCc2nc3ccccc3[nH]2)cc1 | 0 | 0 | 0 | 0 | - | 0
O=C(NC1CCCC1)c1cc2cc(Br)ccc2o1 | 0 | - | 60 | - | - | -
Cc1ccc(-n2nc(C)c3cc(C(=O)O)sc32)cc1 | -69.4 | 0 | 0 | 0 | 0 | 0
COC(=O)c1ccc(CSc2nnnn2-c2ccc(C)cc2C)o1 | 0 | 0 | 71 | 0 | 0 | 0
C=CCn1c(C)cc(C(=O)CSc2nnc(NC(C)C)s2)c1C | -59.3 | 0 | 0 | 0 | - | 0
OC(CN1C2=NCCCN2c2ccccc21)c1ccc(Cl)cc1 (stereo unspecified) | 0 | 0 | 0 | 0 | 82 | 0
CC1CCCN(C(=O)c2ccc(NC(=O)CC3SC(N4CCCC4)=NC3=O)cc2)C1 (stereo unspecified) | 0 | - | 0 | - | - | -
COc1ccc(/C=C/C(=O)CC(O)(c2ccccc2)C(F)(F)F)cc1 (stereo unspecified) | 0 | 0 | 0 | 0 | - | 0
CCOC(=O)c1ccc(N=c2sc(C(=O)OC)cc(=O)n2-c2ccc(C(=O)OCC)cc2)cc1 | 0 | 0 | 105 | 0 | 0 | 0
Cc1ccc(/C=C(\C#N)C(=O)Nc2ccccn2)o1 | 0 | 0 | 60 | 0 | 0 | 0
COc1cccc(CN(C)CC(=O)Nc2cccc3ccccc23)c1 | 0 | 0 | 0 | 0 | 0 | 0
COc1ccc(OC)c(C2C(C(C)=O)=C(C)Nc3ncnn32)c1 (stereo unspecified) | 0 | - | 0 | - | - | -
O=C(Nc1ccc(F)cc1F)c1c(C(F)(F)F)ccnc1Oc1cccc(C(F)(F)F)c1 | 0 | 0 | 0 | - | 0 | 0
Cc1cc(-c2sccc2Br)nc(-n2cccc2)n1 | 0 | 0 | 71.6 | 0 | 0 | 0
SMILES | HSF1 inhib | S1P4 ag | HSF-1 act | Hsp70 act | S1P3 antagonist | S1P4 antagonist
Clc1ccc(-c2nc(/C=N/N3CCOCC3)c3ccccn23)cc1 | 0 | 0 | 52.7 | 0 | 0 | 0
CCOCCOC(=O)c1ccc(-n2cncn2)nc1 | -86 | 0 | 0 | 0 | - | 0
Nc1c(C(=O)NCCc2ccc(Cl)cc2)sc2ccc(S(=O)(=O)N3CCCCC3)cc12 | 0 | 0 | 63 | 0 | 0 | 0
NC(CSCc1cccc(Br)c1)C(=O)O (stereo unspecified) | 0 | 0 | 79 | 0 | 0 | 0
O=S(=O)(Cc1cc(-c2ccccc2Cl)no1)c1ccccc1 | 0 | 0 | 72 | 0 | 0 | 0
COc1ccc(C(=O)/C=C2/C(=O)Nc3ccccc32)cc1 | 0 | - | 0 | - | - | -
CS(=O)(=O)Nc1ccc2[nH]c(=O)[nH]c2c1 | 0 | 0 | 0 | 0 | 0 | 0
COc1ccc(S(=O)(=O)n2ccnc2C)c(C)c1C | 0 | - | 0 | - | - | -
COc1ccccc1CCNC(=O)C(=O)NCC1CCCN1S(=O)(=O)c1ccccc1 (stereo unspecified) | 0 | - | 0 | - | - | -
Cc1cccc(N(CC(=O)NCc2ccc(F)cc2)C(=O)c2csnn2)c1C | 0 | 0 | 52 | 0 | 0 | 0
O=C(NC1=NCCS1)C1CC(=O)N(c2ccc(F)cc2)C1 (stereo unspecified) | 0 | 0 | 87 | 0 | - | 0
Cc1ccc(Cc2cnc(NC(=O)c3cccs3)s2)cc1 | 0 | 0 | 64.6 | 0 | - | 0
O=C(Cc1ccccc1F)Nc1ccc(SC(F)F)cc1 | 0 | 0 | 59.2 | 0 | 0 | 0
S=C(Nc1ccc(Oc2ccccc2)cc1)N(CCCN1CCOCC1)Cc1ccccn1 | 0 | 0 | 0 | 0 | 0 | 0
COc1ccc(C(C(=O)NC2CCCCC2)N(C(=O)CCl)c2ccc(Cl)cc2)cc1 (stereo unspecified) | -85.6 | 0 | 0 | 0 | 0 | 0
O=C(c1ccncc1)N1N=C(c2ccc(Cl)cc2)CC1c1ccccc1O (stereo unspecified) | 0 | - | 0 | - | - | -
Cn1cc(C(=O)N/N=C/C=C/c2ccccc2)ccc1=O | 0 | 0 | 0 | 0 | 0 | 0
O=S(=O)(/C=C/c1ccccc1)N1CCN(c2cccc(Cl)c2)CC1 | 0 | 0 | 0 | 0 | - | 0
O=C(Cn1cncn1)N/N=C/c1ccc(Cl)cc1 | 0 | 0 | 0 | 0 | 0 | 0
Cc1ccc(C(=O)NCCN2C3=NC[C@H](C(C)C)N3C[C@H]2Cc2ccc(O)cc2)cc1Br | 0 | 0 | 0 | 0 | 0 | 0
O=C(O)c1cc(N/N=C/c2ccc3c(c2)OCO3)ccc1Cl | 0 | 0 | 0 | 0 | 0 | 0
C=CCn1c(SCc2csc(-c3ccc(Cl)cc3)n2)nnc1-c1ccccc1OC | 0 | 0 | 57.6 | 0 | 0 | 0
O=C(NCCc1ccccc1)c1ccc2c(c1)OCCCO2 | -83 | - | 0 | - | - | -
COc1ccc(N2CCN(S(=O)(=O)c3cc4c(cc3C)N(C(C)=O)CCO4)CC2)cc1 | -58 | - | 0 | - | - | -
Cc1cccc(OCC(=O)Nc2ccc(N3CCN(S(C)(=O)=O)CC3)cc2)c1C | 0 | 0 | 57 | 0 | 0 | 0
SMILES | HSF1 inhib | S1P4 ag | HSF-1 act | Hsp70 act | S1P3 antagonist | S1P4 antagonist
Cc1ccc(S(=O)(=O)NCCNC(=O)c2ccc(C)nc2)cc1 | 0 | - | 0 | - | - | -
O=C(Nc1nc(-c2ccc3ccccc3c2)cs1)C1CCN(S(=O)(=O)c2cccs2)CC1 | 0 | 0 | 0 | 0 | 0 | 0
O=C(N/N=C/c1ccc2c(c1)OCO2)c1ccc2c(c1)OCCO2 | -55 | 0 | 0 | 0 | 0 | 0
CC(C)(C)OC(=O)N[C@@H](Cc1ccccc1)c1nnc(S(=O)(=O)Cc2ccccc2)o1 | - | 0 | - | 0 | 0 | 73
C/C(N)=C(/C#N)C(=O)CSc1nc2ccccc2n1CC(C)C | 0 | 0 | 0 | 0 | 0 | 0
O=C(/C=C/c1ccco1)NCCCN1CCOCC1 | 0 | 0 | 0 | 0 | 0 | 0
CC(C)CCNC(=O)C1CCC(CNS(=O)(=O)c2ccc(Cl)cc2)CC1 (stereo unspecified) | 0 | - | 0 | - | - | -
CCOc1ccc(/C=N/Nc2nc(C)cs2)c(O)c1 | 0 | - | 0 | - | - | -
